# Measured values from PubChem BioAssay (NCATS).
# “And” between values parts separate entries of the source, which are not always exact repeats. Identical values can stand only once. Records with an inconclusive call do not appear. Where a call stands in place of a potency, no number is given. Values without a mark were called inactive. The source made the active and inactive calls. Calls follow the shape of the dose curve; as a rule, active = well fitted curve in the direction sought with a large enough effect; inconclusive = small, poorly fitted or top-dose-only effect, or another doubt; inactive = no such curve, though single readings can be large; an effect the other way counts as inactive or inconclusive.
# Tests used:
# [1] = target: Cytochrome P450 3A7 (Homo sapiens) (UniProt P24462); test: Cytochrome P450 family 3 subfamily A member 7 (CYP3A7) small molecule antagonists: luciferase biochemical qHTS assay (AID 1963596); also: nearly all actives have a fitted effect of over 40% in size; also: potency is read from the fitted curve at half-maximal effect
# How it was run: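 Enzyme-substrate mix + cpd (DMSO), 10 min RT; + NADPH regen system, 1 h RT; + luciferin detection reagent, 20 min RT; luminescence read. Proluciferin substrate, P450-Glo format, 1536-well qHTS.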
# [2] = Viability qHTS for spleen associated tyrosine kinase inhibitor (SYKi) drug resistant MV4-11 cells (AID 1963824); also: nearly all actives have a fitted effect of over 35% in size; also: potency is read from the fitted curve at half-maximal effect
# How it was run: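 SYK-inhibitor-resistant MV4-11 AML cells were seeded at 500 per well onto compound and cultured 72 hours (37 °C, 5% CO2). CellTiter-Glo was then added, and after 10 min at room temperature, luminescence gave viability.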
# [3] = Cellular viability qHTS for adrenocortical cancer (ACC) cell line SW-13 (AID 1963989); conditions: SW-13 ACC cells viability, CellTiter-Glo, 48 h; activity (max response): hits give low values; also: nearly all actives have a fitted effect of over 65% in size; also: potency is read from the fitted curve at half-maximal effect;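 as to activity (max response): cells grown in serum-free medium with ITS supplement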
# How it was run: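 SW-13 cells in ITS-supplemented serum-free DMEM were plated overnight, then exposed for 48 h at 37C to compound titrations (up to 46 uM final). Viability was read by CellTiter-Glo luminescence; four-parameter logistic fits gave IC50 and efficacy.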
# [4] = Cellular viability qHTS for adrenocortical cancer (ACC) cell line NCI-H295R (AID 1963990); also: nearly all actives have a fitted effect of over 60% in size; also: potency is read from the fitted curve at half-maximal effect
# How it was run: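 Luminescent ATP read-out (CellTiter-Glo, 20 min RT) after 48 h drug exposure of NCI-H295R cells; a titration up to 46 uM final. Data normalized to doxorubicin (100% inhibition) and DMSO (0%); 4-parameter fit gives IC50, max response.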
# [5] = Quantitative highthroughput screen to assess conditional lethalithy of NOMO1 cells grown in RPMI1640 with untreated serum (RPMI+s) (AID 1963876); also: nearly all actives have a fitted effect of over 35% in size
# How it was run: (§1)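 Each medium arm—HPLM with 10% dialyzed FBS, or RPMI1640 with 5 mM glucose and 10% untreated or dialyzed FBS—was screened against an 11-point, 3-fold compound titration for 48 h at 37 °C, with CellTiter-Glo luminescence as endpoint.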
# [6] = Quantitative highthroughput screen to assess conditional lethalithy of NOMO1 cells grown in Human Plasma-Like Medium with dialyzed fetal bovine serum (HPLM+ds) (AID 1963878); also: nearly all actives have a fitted effect of over 35% in size
# How it was run: as §1
# [7] = Quantitative highthroughput screen to assess conditional lethalithy of P12 Ichikawa cells grown in Human Plasma-Like Medium with dialyzed fetal bovine serum (HPLM+ds) (AID 1963879); conditions: Potency: viability; also: nearly all actives have a fitted effect of over 35% in size; also: potency is read from the fitted curve at half-maximal effect; as to Viability: series mostly up to about 46 µM
# How it was run: as §1
# [8] = Quantitative highthroughput screen to assess conditional lethalithy of P12 Ichikawa cells grown in RPMI1640 with dialyzed fetal bovine serum (RPMI+ds) (AID 1963880); conditions: Potency: P12-Ichikawa viability; also: nearly all actives have a fitted effect of over 35% in size
# How it was run: as §1
# [9] = Quantitative highthroughput screen to assess conditional lethalithy of SEM cells grown in Human Plasma-Like Medium with dialyzed fetal bovine serum (HPLM+ds) (AID 1963882)
# How it was run: as §1
# [10] = Quantitative highthroughput screen to assess conditional lethalithy of P12 Ichikawa cells grown in RPMI1640 with untreated serum (RPMI+s) (AID 1963881); conditions: Potency: viability; also: nearly all actives have a fitted effect of over 35% in size; also: potency is read from the fitted curve at half-maximal effect; as to Viability: series mostly up to about 46 µM
# How it was run: as §1
# [11] = Quantitative highthroughput screen to assess conditional lethalithy of SEM cells grown in RPMI1640 with unreated serum (RPMI+s) (AID 1963883); also: nearly all actives have a fitted effect of over 35% in size; also: potency is read from the fitted curve at half-maximal effect
# How it was run: as §1
# [12] = Quantitative highthroughput screen to assess conditional lethalithy of SEM cells grown in RPMI1640 with dialyzed fetal bovine serum (RPMI+ds) (AID 1963884); also: nearly all actives have a fitted effect of over 35% in size; also: potency is read from the fitted curve at half-maximal effect; as to Viability: series mostly up to about 46 µM
# How it was run: as §1
# [13] = Quantitative highthroughput screen to assess conditional lethalithy of NOMO1 cells grown in RPMI1640 with dialyzed fetal bovine serum (RPMI+ds) (AID 1963877); also: series mostly up to about 46 µM; nearly all actives have a fitted effect of over 30% in size
# How it was run: as §1
# Chain of Cytochrome P450 3A7 (Homo sapiens) (P24462 whole entry, looked up): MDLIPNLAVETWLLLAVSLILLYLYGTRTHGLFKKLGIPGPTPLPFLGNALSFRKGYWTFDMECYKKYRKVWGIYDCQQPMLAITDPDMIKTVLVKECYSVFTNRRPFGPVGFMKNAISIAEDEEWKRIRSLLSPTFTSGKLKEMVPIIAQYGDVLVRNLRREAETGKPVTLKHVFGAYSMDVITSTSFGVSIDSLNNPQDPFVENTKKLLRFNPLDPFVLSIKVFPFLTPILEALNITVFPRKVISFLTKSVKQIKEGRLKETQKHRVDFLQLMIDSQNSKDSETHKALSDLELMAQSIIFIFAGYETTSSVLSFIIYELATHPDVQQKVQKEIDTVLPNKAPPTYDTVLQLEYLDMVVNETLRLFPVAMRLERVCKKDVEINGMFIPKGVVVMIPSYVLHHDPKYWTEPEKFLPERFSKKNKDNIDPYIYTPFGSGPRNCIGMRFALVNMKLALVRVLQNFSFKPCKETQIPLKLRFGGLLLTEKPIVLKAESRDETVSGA
smiles,measurement,setting,value
COc1cc(/C=C/C(N)=O)cc(OC)c1OC,Potency,[1],inactive
same,Potency,[2],inactive
same,activity (max response),[3],17.9%
same,Potency,[4],inactive
O=P(O)(O)C(O)(Cc1cccnc1)P(=O)(O)O,Potency,[1],inactive
same,Potency,[2],inactive
same,Potency,[5],inactive
same,Potency,[6],inactive
same,Potency,[7],inactive
same,Potency,[8],inactive
same,Potency,[9],inactive
same,activity (max response),[3],11.3% and 10.6%
Cc1nn(Cc2ccccc2Cl)c(C)c1CN(C)CC(O)COc1ccc(Cl)cc1 (stereo unspecified),Potency,[1],inactive
same,Potency,[2],7.42 µM (active)
same,Potency,[3],25100 nM (active)
same,Potency,[4],17.8 µM (active)
CCCCc1ccc2nc(NC(=O)OC)[nH]c2c1,Potency,[1],inactive
same,Potency,[2],0.118 µM (active)
same,Potency,[7],93.5 nM (active)
same,Potency,[10],83.3 nM (active)
same,Potency,[11],59 nM (active)
same,Potency,[12],41.8 nM (active)
same,Potency,[4],103 nM (active) and 224 nM (active)
C/C(=N\O)[C@@H](C)NCC(C)(C)CN[C@H](C)/C(C)=N/O,Potency,[1],inactive
same,Potency,[2],inactive
same,activity (max response),[3],8.19%
CC(=O)OC[C@H]1O[C@@H](OC(C)=O)[C@H](OC(C)=O)[C@@H]1OC(C)=O,Potency,[1],inactive
same,Potency,[2],inactive
same,activity (max response),[3],10.4%
COc1cccc(OC)c1C(=O)N[C@@H]1C(=O)N2[C@@H]1SC(C)(C)[C@@H]2C(=O)O,Potency,[1],inactive
same,Potency,[2],inactive
same,activity (max response),[3],11.1%
CCCCOCCOC(=O)c1cccnc1,Potency,[1],inactive
same,Potency,[2],inactive
same,activity (max response),[3],-1.25%
same,Potency,[4],inactive
NCC(=O)CCC(=O)O,Potency,[1],inactive
same,Potency,[2],inactive
same,activity (max response),[3],16.5%
same,Potency,[4],inactive
CN1[C@@H]2CC[C@H]1CC(OC(=O)C(O)c1ccccc1)C2 (stereo partly specified),Potency,[1],inactive
same,Potency,[2],inactive
same,Potency,[4],inactive
Cc1c(C(N)=O)cc([N+](=O)[O-])cc1[N+](=O)[O-],Potency,[1],inactive
same,Potency,[2],inactive
same,activity (max response),[3],-7.83%
same,Potency,[4],inactive
CCOc1cc2ncc(C#N)c(Nc3ccc(F)c(Cl)c3)c2cc1NC(=O)/C=C/CN(C)C,Potency,[1],inactive
same,Potency,[2],0.235 µM (active)
same,Potency,[3],631 nM (active)
same,Potency,[4],3.55 µM (active)
CCN1CCN(Cc2ccc(NC(=O)c3ccc(C)c(NC(=O)c4cncc(-c5cccs5)c4)c3)cc2C(F)(F)F)CC1,Potency,[1],inactive
same,Potency,[2],14.6 nM (active) and 26.3 nM (active)
same,Potency,[3],2000 nM (active)
same,Potency,[4],2.51 µM (active)
Cc1c(C(=O)N2CCOc3ccc(-c4ccc(N)nc4)cc3C2)ccc(S(C)(=O)=O)c1F,Potency,[1],inactive
same,Potency,[2],3.26 µM (active)
same,Potency,[4],8.91 µM (active)
CN(C)CCN(Cc1ccsc1)c1ccccn1,Potency,[1],inactive
same,Potency,[2],inactive
same,activity (max response),[3],6.67%
same,Potency,[4],inactive
O=C1OC(OC(=O)c2cccnc2Nc2cccc(C(F)(F)F)c2)c2ccccc21 (stereo unspecified),Potency,[1],inactive
same,Potency,[2],inactive
same,activity (max response),[3],6.27%
same,Potency,[4],inactive
Cc1[nH]c(=O)c(C#N)cc1-c1ccc2nccn2c1,Potency,[1],inactive
same,Potency,[5],inactive
same,Potency,[13],inactive
same,Potency,[6],inactive
same,Potency,[7],inactive
same,Potency,[8],inactive
same,Potency,[10],inactive
same,Potency,[9],inactive
same,Potency,[11],inactive
same,activity (max response),[3],11.7%
same,Potency,[4],inactive
CCOC(=O)c1cccc(N)c1,Potency,[1],27500 nM (active)
same,Potency,[2],inactive
same,activity (max response),[3],-1.69%
same,Potency,[4],inactive
Cc1cc(NC(=O)C2=C(O)c3ccccc3S(=O)(=O)N2C)no1,Potency,[1],inactive
same,Potency,[2],inactive
same,Potency,[4],inactive
CC(C)=CCC/C(C)=C/CC/C(C)=C/CCC(=O)OC/C=C(\C)CCC=C(C)C,Potency,[1],inactive
same,Potency,[2],inactive
same,Potency,[4],inactive
c1ccc2c(CC3=NCCN3)cccc2c1,Potency,[1],inactive
same,Potency,[2],11.9 µM (active)
same,activity (max response),[3],1.1%
same,Potency,[4],inactive
CCN(CC)CC#CCOC(=O)C(O)(c1ccccc1)C1CCCCC1 (stereo unspecified),Potency,[1],inactive
same,Potency,[5],inactive
same,Potency,[13],inactive
same,Potency,[6],inactive
same,Potency,[7],inactive
same,Potency,[8],inactive
same,Potency,[10],inactive
same,Potency,[9],inactive
same,Potency,[11],inactive
same,Potency,[12],inactive
CCN(CC)CC(=O)Oc1ccc(NC(C)=O)cc1,Potency,[1],inactive
same,Potency,[2],inactive
same,activity (max response),[3],13.2%
same,Potency,[4],inactive
CC1(C)OC[C@@H]2O[C@@]3(C(=O)O)OC(C)(C)O[C@H]3[C@@H]2O1,Potency,[1],inactive
same,Potency,[2],inactive
same,Potency,[4],inactive
Cc1ccc(Cl)c(OCC(O)CNC(C)(C)C)c1 (stereo unspecified),Potency,[1],inactive
same,Potency,[2],inactive
same,activity (max response),[3],1.06%
same,Potency,[4],inactive
NS(=O)(=O)c1ccc(N2CCCCS2(=O)=O)cc1,Potency,[1],inactive
same,Potency,[2],inactive
same,Potency,[4],inactive
CC[C@@H](CO)NCCN[C@@H](CC)CO,Potency,[1],inactive
same,Potency,[2],inactive
same,activity (max response),[3],14%
same,Potency,[4],inactive
CC(=O)OC[C@H]1O[C@@H](n2ncc(=O)[nH]c2=O)[C@H](OC(C)=O)[C@@H]1OC(C)=O,Potency,[1],inactive
same,Potency,[2],inactive
same,activity (max response),[3],-6.84%
same,Potency,[4],inactive
CN[C@@H](C)C(=O)N[C@H](C(=O)N1CCC[C@H]1c1nc(C(=O)c2ccc(F)cc2)cs1)C1CCCCC1,Potency,[1],14100 nM (active)
same,Potency,[2],1.05 µM (active)
same,Potency,[4],inactive
